The test system of this experiment is Rolipram. In words: CYP450 and receptor off-target profile – biochemical, Ricerca HitProfilingScreen, selectivity assay for GPR7 antagonist project, late-stage follow-up (AID 504401). The following applies: Ricerca radioligand binding and CYP450 panel, at 10 µM, stronger effect = higher value.

Structures are written as SMILES. A number with no mark means an inactive call. The rule behind the calls is not given here.

The term inhibition denotes the drop in the measured response relative to a control, in per cent. Take `COc1ccc(Oc2c(Cl)cnn(-c3cc(C)cc(C)c3)c2=O)cc1`: the inhibition was 22%.

(Values after PubChem BioAssay AID504401 (The Scripps Research Institute Molecular Screening Center, 2011).)
